Data: the supplement of paper PMC7411054
Structures can show the parent of a compound that is named as a salt.

Key:
Conditions in all cases: treatment time: 24 h
A549-ACTB-RAB5A [1] = assay: lowest phenotypically active concentration; higher = less potent
Outline: (§1)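 Fifteen gene-edited A549, HepG2 and WPMY1 reporter lines (BFP segmentation plus GFP and RFP/FusionRed markers) were treated at 0.3, 1, 3 or 9 µM for 24 h, four wells each, then imaged live. Live-cell features per well were normalised to DMSO control wells. Deviation required ≥3 of 4 wells beyond the 95th percentile of DMSO Euclidean distances, and reproducibility required median replicate Pearson correlation above the 95th percentile of non-replicates. Phenotypic activity needed both criteria.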

A549-CANX-COX4 [2] = assay: as above
Outline: as §1

A549-GM130-SQSTM1 [3] = assay: as above
Outline: as §1

A549-TUBA1B-RELA [4] = assay: as above
Outline: as §1

HepG2-TUBA1B-RELA [5] = assay: as above
Outline: as §1

A549-ACTB-RAB5A [6] = assay: phenotypically active (imaging signature differs from DMSO and reproducible) at any of 0.3-9 uM (binary (1 = active, 0 = inactive)); higher = active
Outline: as §1

A549-CANX-COX4 [7] = assay: as above
Outline: as §1

A549-GM130-SQSTM1 [8] = assay: as above
Outline: as §1

A549-TP53BP1-CLTA = assay: as above
Outline: as §1

A549-TUBA1B-RELA [9] = assay: as above
Outline: as §1

HepG2-ACTB-RAB5A = assay: as above
Outline: as §1

HepG2-CANX-COX4 = assay: as above
Outline: as §1

HepG2-GM130-SQSTM1 = assay: as above
Outline: as §1

HepG2-TP53BP1-CLTA = assay: as above
Outline: as §1

HepG2-TUBA1B-RELA [10] = assay: as above
Outline: as §1

WPMY1-ACTB-RAB5A = assay: as above
Outline: as §1

WPMY1-CANX-COX4 = assay: as above
Outline: as §1

WPMY1-GM130-SQSTM1 = assay: as above
Outline: as §1

WPMY1-TP53BP1-CLTA = assay: as above
Outline: as §1

WPMY1-TUBA1B-RELA = assay: as above
Outline: as §1

SMILES | lowest phenotypically active concentration (A549-ACTB-RAB5A [1]) [µM] | lowest phenotypically active concentration (A549-CANX-COX4 [2]) [µM] | lowest phenotypically active concentration (A549-GM130-SQSTM1 [3]) [µM] | lowest phenotypically active concentration (A549-TUBA1B-RELA [4]) [µM] | lowest phenotypically active concentration (HepG2-TUBA1B-RELA [5]) [µM] | phenotypically active (A549-ACTB-RAB5A [6]) | phenotypically active (A549-CANX-COX4 [7]) | phenotypically active (A549-GM130-SQSTM1 [8]) | phenotypically active (A549-TP53BP1-CLTA) | phenotypically active (A549-TUBA1B-RELA [9]) | phenotypically active (HepG2-ACTB-RAB5A) | phenotypically active (HepG2-CANX-COX4) | phenotypically active (HepG2-GM130-SQSTM1) | phenotypically active (HepG2-TP53BP1-CLTA) | phenotypically active (HepG2-TUBA1B-RELA [10]) | phenotypically active (WPMY1-ACTB-RAB5A) | phenotypically active (WPMY1-CANX-COX4) | phenotypically active (WPMY1-GM130-SQSTM1) | phenotypically active (WPMY1-TP53BP1-CLTA) | phenotypically active (WPMY1-TUBA1B-RELA)
Cc1ccc([N+](=O)[O-])cc1S(=O)(=O)N(C)/N=C/c1cnc2ccc(Br)cn12 | ≤ 0.3 | ≤ 0.3 | ≤ 0.3 | ≤ 0.3 | ≤ 0.3 | 1 (active) | 1 (active) | 1 (active) | 1 (active) | 1 (active) | 1 (active) | 1 (active) | 1 (active) | 1 (active) | 1 (active) | 1 (active) | 1 (active) | 1 (active) | 1 (active) | 1 (active)
C[C@@H]1CN(CC(=O)Nc2ccc3c(c2)Cc2cccc(-c4cc(=O)cc(N5CCOCC5)o4)c2S3)C[C@H](C)O1 | 3 | 9 | 3 | 9 | 3 | 1 (active) | 1 (active) | 1 (active) | 1 (active) | 1 (active) | 1 (active) | 1 (active) | 1 (active) | 1 (active) | 1 (active) | 1 (active) | 1 (active) | 1 (active) | 1 (active) | 1 (active)
Cc1ccc(C(=O)N(CCCN)[C@@H](c2oc3cc(Cl)ccc3c(=O)c2Cc2ccccc2)C(C)C)cc1 | ≤ 0.3 | ≤ 0.3 | ≤ 0.3 | ≤ 0.3 | ≤ 0.3 | 1 (active) | 1 (active) | 1 (active) | 1 (active) | 1 (active) | 1 (active) | 1 (active) | 1 (active) | 1 (active) | 1 (active) | 1 (active) | 1 (active) | 1 (active) | 1 (active) | 1 (active)
CC[C@@H]1C(=O)N(C)c2cnc(Nc3ccc(C(=O)NC4CCN(C)CC4)cc3OC)nc2N1C1CCCC1 | ≤ 0.3 | ≤ 0.3 | 1 | ≤ 0.3 | ≤ 0.3 | 1 (active) | 1 (active) | 1 (active) | 1 (active) | 1 (active) | 1 (active) | 1 (active) | 1 (active) | 1 (active) | 1 (active) | 1 (active) | 1 (active) | 1 (active) | 1 (active) | 1 (active)
O=C(NC(NC(=S)Nc1ccc(F)c([N+](=O)[O-])c1)C(Cl)(Cl)Cl)C(c1ccccc1)c1ccccc1 (stereo not given) | 3 | 9 | 3 | 9 | 9 | 1 (active) | 1 (active) | 1 (active) | 1 (active) | 1 (active) | 1 (active) | 1 (active) | 1 (active) | 1 (active) | 1 (active) | 1 (active) | 1 (active) | 1 (active) | 1 (active) | 1 (active)
CC1=C(C(=O)Nc2cc3cn[nH]c3cc2F)C(c2ccc(C(F)(F)F)cc2)CC(=O)N1 (stereo not given) | ≤ 0.3 | 1 | 1 | ≤ 0.3 | ≤ 0.3 | 1 (active) | 1 (active) | 1 (active) | 1 (active) | 1 (active) | 1 (active) | 1 (active) | 1 (active) | 1 (active) | 1 (active) | 1 (active) | 1 (active) | 1 (active) | 1 (active) | 1 (active)
Cc1ccc2nc(NCCN)c3ncc(C)n3c2c1 | 3 | 9 | 3 | 3 | 3 | 1 (active) | 1 (active) | 1 (active) | 1 (active) | 1 (active) | 1 (active) | 1 (active) | 1 (active) | 1 (active) | 1 (active) | 1 (active) | 1 (active) | 1 (active) | 1 (active) | 1 (active)
CCC1(O)CC2CN(CCc3c([nH]c4ccccc34)C(C(=O)OC)(c3cc4c(cc3OC)N(C)C3C(O)(C(=O)OC)C(OC(C)=O)C5(CC)C=CCN6CCC43C65)C2)C1 (stereo not given) [Vinblastine sulfate] | ≤ 0.3 | ≤ 0.3 | ≤ 0.3 | ≤ 0.3 | ≤ 0.3 | 1 (active) | 1 (active) | 1 (active) | 1 (active) | 1 (active) | 1 (active) | 1 (active) | 1 (active) | 1 (active) | 1 (active) | 1 (active) | 1 (active) | 1 (active) | 1 (active) | 1 (active)
COc1ccc(N2C(=O)CSC2c2cccc(Br)c2)c(OC)c1 (stereo not given) | 3 | 9 | 9 | 9 | 9 | 1 (active) | 1 (active) | 1 (active) | 1 (active) | 1 (active) | 1 (active) | 1 (active) | 1 (active) | 1 (active) | 1 (active) | 1 (active) | 1 (active) | 1 (active) | 1 (active) | 1 (active)
CCc1cccc(CC)c1NC(=O)N1Cc2[nH]nc(NC(=O)c3ccc(N4CCN(C)CC4)cc3)c2C1 | ≤ 0.3 | 3 | 1 | 1 | ≤ 0.3 | 1 (active) | 1 (active) | 1 (active) | 1 (active) | 1 (active) | 1 (active) | 1 (active) | 1 (active) | 1 (active) | 1 (active) | 1 (active) | 1 (active) | 1 (active) | 1 (active) | 1 (active)
O=C1NCCN1CCN1CCC(c2cn(-c3ccc(F)cc3)c3ccc(Cl)cc23)CC1 [sertindole] | 3 | 3 | 3 | 3 | 3 | 1 (active) | 1 (active) | 1 (active) | 1 (active) | 1 (active) | 1 (active) | 1 (active) | 1 (active) | 1 (active) | 1 (active) | 1 (active) | 1 (active) | 1 (active) | 1 (active) | 1 (active)
CCCC1(CCC)CCC2(CCN(CCCN(CC)CC)C2)CC1 [Atiprimod dihydrochloride] | ≤ 0.3 | 3 | ≤ 0.3 | ≤ 0.3 | ≤ 0.3 | 1 (active) | 1 (active) | 1 (active) | 1 (active) | 1 (active) | 1 (active) | 1 (active) | 1 (active) | 1 (active) | 1 (active) | 1 (active) | 1 (active) | 1 (active) | 1 (active) | 1 (active)
O=C1Cc2c([nH]c3ccc(Br)cc23)-c2ccccc2N1 [Kenpaullone] | 3 | 3 | 3 | 3 | 1 | 1 (active) | 1 (active) | 1 (active) | 1 (active) | 1 (active) | 1 (active) | 1 (active) | 1 (active) | 1 (active) | 1 (active) | 1 (active) | 1 (active) | 1 (active) | 1 (active) | 1 (active)
Cc1ccc(/C(=C/CN2CCCC2)c2cccc(/C=C/C(=O)O)n2)cc1 [acrivastine] | 1 | 9 | 3 | 1 | 1 | 1 (active) | 1 (active) | 1 (active) | 1 (active) | 1 (active) | 1 (active) | 1 (active) | 1 (active) | 1 (active) | 1 (active) | 1 (active) | 1 (active) | 1 (active) | 1 (active) | 1 (active)
Nc1ncnc2c1nc(Cl)n2C1O[C@H](CO)[C@@H](O)[C@H]1O (stereo not given in full) [8-Chloroadenosine] | 1 | 1 | 1 | 1 | 3 | 1 (active) | 1 (active) | 1 (active) | 1 (active) | 1 (active) | 1 (active) | 1 (active) | 1 (active) | 1 (active) | 1 (active) | 1 (active) | 1 (active) | 1 (active) | 1 (active) | 1 (active)
CN1CCN(c2ccc(OC(F)(F)F)c(Nc3ncc4c(n3)-c3c(c(C(N)=O)nn3CCO)CC4)c2)CC1 | ≤ 0.3 | ≤ 0.3 | ≤ 0.3 | ≤ 0.3 | ≤ 0.3 | 1 (active) | 1 (active) | 1 (active) | 1 (active) | 1 (active) | 1 (active) | 1 (active) | 1 (active) | 1 (active) | 1 (active) | 1 (active) | 1 (active) | 1 (active) | 1 (active) | 1 (active)
Nc1nc(Cl)nc2c1ncn2[C@H]1C[C@H](O)[C@@H](CO)O1 [cladribine] | 3 | 1 | 1 | 1 | ≤ 0.3 | 1 (active) | 1 (active) | 1 (active) | 1 (active) | 1 (active) | 1 (active) | 1 (active) | 1 (active) | 1 (active) | 1 (active) | 1 (active) | 1 (active) | 1 (active) | 1 (active) | 1 (active)
CC(C)(N)c1cc(C(=O)N[C@@H]2CCc3ccc(OC4=C5CCC(=O)N=C5NC=C4)cc3C2)cc(C(F)(F)F)c1 [ML 786 dihydrochloride] | 1 | 1 | 1 | 1 | ≤ 0.3 | 1 (active) | 1 (active) | 1 (active) | 1 (active) | 1 (active) | 1 (active) | 1 (active) | 1 (active) | 1 (active) | 1 (active) | 1 (active) | 1 (active) | 1 (active) | 1 (active) | 1 (active)
COc1cc([C@@H]2c3cc4c(cc3[C@@H](O[C@@H]3O[C@@H]5CO[C@@H](c6cccs6)O[C@H]5[C@H](O)[C@H]3O)[C@H]3COC(=O)[C@H]23)OCO4)cc(OC)c1O [teniposide] | ≤ 0.3 | ≤ 0.3 | ≤ 0.3 | ≤ 0.3 | ≤ 0.3 | 1 (active) | 1 (active) | 1 (active) | 1 (active) | 1 (active) | 1 (active) | 1 (active) | 1 (active) | 1 (active) | 1 (active) | 1 (active) | 1 (active) | 1 (active) | 1 (active) | 1 (active)
Cc1ccc(NC(=O)c2ccc(CN3CCN(C)CC3)cc2)cc1Nc1nc(-c2cccnc2)cs1 [masitinib] | 3 | 9 | 3 | 3 | 9 | 1 (active) | 1 (active) | 1 (active) | 1 (active) | 1 (active) | 1 (active) | 1 (active) | 1 (active) | 1 (active) | 1 (active) | 1 (active) | 1 (active) | 1 (active) | 1 (active) | 1 (active)
C=C1CN(Cc2ccc(C(=O)Nc3ccccc3N)cc2)C(=O)c2ccccc21 | ≤ 0.3 | ≤ 0.3 | ≤ 0.3 | 1 | 1 | 1 (active) | 1 (active) | 1 (active) | 1 (active) | 1 (active) | 1 (active) | 1 (active) | 1 (active) | 1 (active) | 1 (active) | 1 (active) | 1 (active) | 1 (active) | 1 (active) | 1 (active)
Cc1cc(Nc2cc(C)c(C#N)c(NC(C)CCCC(C)(C)O)n2)n[nH]1 (stereo not given) [TC-A 2317 hydrochloride] | 1 | 1 | 1 | 1 | ≤ 0.3 | 1 (active) | 1 (active) | 1 (active) | 1 (active) | 1 (active) | 1 (active) | 1 (active) | 1 (active) | 1 (active) | 1 (active) | 1 (active) | 1 (active) | 1 (active) | 1 (active) | 1 (active)
